# According to ChEMBL document CHEMBL1961873, “Compounds: GSK PKIS; Assays: Nanosyn kinase panel” (2012):
# Columns and labels:
# [1] = target: T1, Serine/threonine-protein kinase D2 (Homo sapiens) (UniProt Q9BZL6); conditions: at 1 µM;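 further: mean value of PRKD2 inhibition, from the GSK PKIS screening panel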
# T1 sequence (whole entry): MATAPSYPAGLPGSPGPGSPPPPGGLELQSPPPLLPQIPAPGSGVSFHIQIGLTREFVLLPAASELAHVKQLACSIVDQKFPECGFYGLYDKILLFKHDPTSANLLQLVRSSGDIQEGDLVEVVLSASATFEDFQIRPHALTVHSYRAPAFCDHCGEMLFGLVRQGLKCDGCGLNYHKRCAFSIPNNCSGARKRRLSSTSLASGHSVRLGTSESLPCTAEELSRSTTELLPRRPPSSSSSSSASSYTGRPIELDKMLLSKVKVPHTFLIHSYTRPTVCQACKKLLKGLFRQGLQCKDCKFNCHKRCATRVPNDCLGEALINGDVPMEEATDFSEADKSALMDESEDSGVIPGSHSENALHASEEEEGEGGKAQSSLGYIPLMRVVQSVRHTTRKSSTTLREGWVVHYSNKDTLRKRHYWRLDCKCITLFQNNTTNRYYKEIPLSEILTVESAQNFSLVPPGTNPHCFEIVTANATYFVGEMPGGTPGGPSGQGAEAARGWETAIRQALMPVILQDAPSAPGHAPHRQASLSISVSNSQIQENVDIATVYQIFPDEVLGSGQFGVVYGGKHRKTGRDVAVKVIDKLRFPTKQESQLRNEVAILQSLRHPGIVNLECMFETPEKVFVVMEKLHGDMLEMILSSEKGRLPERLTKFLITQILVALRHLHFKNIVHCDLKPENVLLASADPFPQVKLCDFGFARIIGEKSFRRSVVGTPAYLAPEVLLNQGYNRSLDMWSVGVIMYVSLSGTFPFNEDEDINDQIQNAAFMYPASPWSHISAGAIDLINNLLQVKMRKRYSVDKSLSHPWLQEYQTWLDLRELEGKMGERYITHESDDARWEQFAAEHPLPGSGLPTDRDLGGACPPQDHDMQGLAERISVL
# [2] = target: T2, Serine/threonine-protein kinase D3 (Homo sapiens) (UniProt O94806); conditions: at 0.1 µM
# T2 sequence (whole entry): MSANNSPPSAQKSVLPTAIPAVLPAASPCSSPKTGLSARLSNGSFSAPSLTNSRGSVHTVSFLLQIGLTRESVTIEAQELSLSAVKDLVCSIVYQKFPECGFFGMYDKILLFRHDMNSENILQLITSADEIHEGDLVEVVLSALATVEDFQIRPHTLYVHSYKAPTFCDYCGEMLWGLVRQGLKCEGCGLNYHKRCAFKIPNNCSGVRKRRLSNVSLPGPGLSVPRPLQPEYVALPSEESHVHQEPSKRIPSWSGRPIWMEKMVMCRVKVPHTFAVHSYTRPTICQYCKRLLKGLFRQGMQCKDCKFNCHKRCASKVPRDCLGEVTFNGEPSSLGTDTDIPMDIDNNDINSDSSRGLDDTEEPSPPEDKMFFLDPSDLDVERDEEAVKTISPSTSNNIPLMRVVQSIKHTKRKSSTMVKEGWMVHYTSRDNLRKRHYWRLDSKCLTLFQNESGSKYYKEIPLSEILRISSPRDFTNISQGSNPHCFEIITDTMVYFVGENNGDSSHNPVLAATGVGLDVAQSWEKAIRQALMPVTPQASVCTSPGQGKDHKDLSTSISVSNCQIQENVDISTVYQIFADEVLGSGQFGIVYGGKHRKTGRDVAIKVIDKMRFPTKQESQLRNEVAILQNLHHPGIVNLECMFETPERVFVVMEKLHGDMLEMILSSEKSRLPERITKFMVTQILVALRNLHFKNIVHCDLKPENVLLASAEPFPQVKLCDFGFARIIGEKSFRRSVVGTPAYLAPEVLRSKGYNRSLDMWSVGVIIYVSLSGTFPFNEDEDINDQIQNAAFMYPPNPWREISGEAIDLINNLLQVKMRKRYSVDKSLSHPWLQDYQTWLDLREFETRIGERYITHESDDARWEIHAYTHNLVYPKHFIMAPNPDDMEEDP
# [3] = target: T2, Serine/threonine-protein kinase D3 (Homo sapiens); conditions: at 1 µM
# [4] = target: T3, cGMP-dependent protein kinase 1 (Homo sapiens) (UniProt Q13976); conditions: at 0.1 µM
# T3 sequence (whole entry): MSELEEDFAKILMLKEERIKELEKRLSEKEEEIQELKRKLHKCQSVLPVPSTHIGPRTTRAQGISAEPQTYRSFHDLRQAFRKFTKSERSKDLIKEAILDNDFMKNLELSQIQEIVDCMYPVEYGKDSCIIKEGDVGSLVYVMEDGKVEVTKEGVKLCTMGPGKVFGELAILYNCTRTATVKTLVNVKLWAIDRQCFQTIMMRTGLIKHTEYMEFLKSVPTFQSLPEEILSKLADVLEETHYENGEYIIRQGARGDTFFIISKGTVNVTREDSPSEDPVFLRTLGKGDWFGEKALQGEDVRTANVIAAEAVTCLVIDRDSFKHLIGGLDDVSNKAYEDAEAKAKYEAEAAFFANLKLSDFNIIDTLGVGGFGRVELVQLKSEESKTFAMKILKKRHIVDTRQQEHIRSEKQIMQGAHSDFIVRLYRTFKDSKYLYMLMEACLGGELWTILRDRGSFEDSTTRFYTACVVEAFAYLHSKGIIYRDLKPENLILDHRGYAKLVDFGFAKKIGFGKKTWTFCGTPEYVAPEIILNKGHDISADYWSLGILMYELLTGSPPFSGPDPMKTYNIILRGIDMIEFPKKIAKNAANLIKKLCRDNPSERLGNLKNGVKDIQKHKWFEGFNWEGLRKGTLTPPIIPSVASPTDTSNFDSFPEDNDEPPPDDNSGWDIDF
# [5] = target: T3, cGMP-dependent protein kinase 1 (Homo sapiens); conditions: at 1 µM
# [6] = target: T4, cGMP-dependent protein kinase 2 (Homo sapiens) (UniProt Q13237); conditions: at 0.1 µM
# T4 sequence (whole entry): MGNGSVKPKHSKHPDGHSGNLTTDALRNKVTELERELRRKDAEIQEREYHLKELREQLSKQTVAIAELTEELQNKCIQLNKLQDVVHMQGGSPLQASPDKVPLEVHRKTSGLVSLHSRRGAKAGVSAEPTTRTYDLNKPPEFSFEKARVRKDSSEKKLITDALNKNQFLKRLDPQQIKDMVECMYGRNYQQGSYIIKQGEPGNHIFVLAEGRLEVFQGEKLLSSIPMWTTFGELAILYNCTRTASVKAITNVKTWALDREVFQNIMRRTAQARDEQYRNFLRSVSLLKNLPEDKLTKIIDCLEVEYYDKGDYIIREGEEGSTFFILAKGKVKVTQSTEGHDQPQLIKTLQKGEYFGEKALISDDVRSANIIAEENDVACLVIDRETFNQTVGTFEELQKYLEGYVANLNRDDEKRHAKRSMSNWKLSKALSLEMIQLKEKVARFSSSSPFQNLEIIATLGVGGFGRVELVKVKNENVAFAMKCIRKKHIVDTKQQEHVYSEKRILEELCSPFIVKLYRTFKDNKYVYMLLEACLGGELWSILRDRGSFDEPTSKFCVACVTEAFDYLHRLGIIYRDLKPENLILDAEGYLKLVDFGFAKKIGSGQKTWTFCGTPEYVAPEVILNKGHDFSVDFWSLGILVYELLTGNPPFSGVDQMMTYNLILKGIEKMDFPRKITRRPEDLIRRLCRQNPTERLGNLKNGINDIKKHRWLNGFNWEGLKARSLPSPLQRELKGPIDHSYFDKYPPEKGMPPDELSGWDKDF
# [7] = target: T4, cGMP-dependent protein kinase 2 (Homo sapiens); conditions: at 1 µM
# [8] = target: T5, cAMP-dependent protein kinase catalytic subunit PRKX (Homo sapiens) (UniProt P51817); conditions: at 0.1 µM
# T5 sequence (whole entry): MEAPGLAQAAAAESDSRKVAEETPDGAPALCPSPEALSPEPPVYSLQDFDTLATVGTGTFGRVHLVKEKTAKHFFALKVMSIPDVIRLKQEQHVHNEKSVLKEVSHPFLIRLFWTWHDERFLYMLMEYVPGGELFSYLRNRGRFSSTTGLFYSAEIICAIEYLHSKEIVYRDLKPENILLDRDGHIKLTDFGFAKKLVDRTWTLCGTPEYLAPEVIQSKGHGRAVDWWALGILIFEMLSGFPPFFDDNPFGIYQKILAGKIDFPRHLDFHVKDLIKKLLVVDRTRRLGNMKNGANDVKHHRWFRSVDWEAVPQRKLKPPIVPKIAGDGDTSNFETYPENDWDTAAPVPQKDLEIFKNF
# [9] = target: T5, cAMP-dependent protein kinase catalytic subunit PRKX (Homo sapiens); conditions: at 1 µM
# [10] = target: Rho-associated protein kinase 1 (Homo sapiens) (UniProt Q13464); conditions: at 0.1 µM
# [11] = target: Rho-associated protein kinase 1 (Homo sapiens) (UniProt Q13464); conditions: at 1 µM
# [12] = target: Rho-associated protein kinase 2 (Homo sapiens) (UniProt O75116); conditions: at 0.1 µM
# Chain of Rho-associated protein kinase 2 (Homo sapiens) (O75116 whole entry, looked up): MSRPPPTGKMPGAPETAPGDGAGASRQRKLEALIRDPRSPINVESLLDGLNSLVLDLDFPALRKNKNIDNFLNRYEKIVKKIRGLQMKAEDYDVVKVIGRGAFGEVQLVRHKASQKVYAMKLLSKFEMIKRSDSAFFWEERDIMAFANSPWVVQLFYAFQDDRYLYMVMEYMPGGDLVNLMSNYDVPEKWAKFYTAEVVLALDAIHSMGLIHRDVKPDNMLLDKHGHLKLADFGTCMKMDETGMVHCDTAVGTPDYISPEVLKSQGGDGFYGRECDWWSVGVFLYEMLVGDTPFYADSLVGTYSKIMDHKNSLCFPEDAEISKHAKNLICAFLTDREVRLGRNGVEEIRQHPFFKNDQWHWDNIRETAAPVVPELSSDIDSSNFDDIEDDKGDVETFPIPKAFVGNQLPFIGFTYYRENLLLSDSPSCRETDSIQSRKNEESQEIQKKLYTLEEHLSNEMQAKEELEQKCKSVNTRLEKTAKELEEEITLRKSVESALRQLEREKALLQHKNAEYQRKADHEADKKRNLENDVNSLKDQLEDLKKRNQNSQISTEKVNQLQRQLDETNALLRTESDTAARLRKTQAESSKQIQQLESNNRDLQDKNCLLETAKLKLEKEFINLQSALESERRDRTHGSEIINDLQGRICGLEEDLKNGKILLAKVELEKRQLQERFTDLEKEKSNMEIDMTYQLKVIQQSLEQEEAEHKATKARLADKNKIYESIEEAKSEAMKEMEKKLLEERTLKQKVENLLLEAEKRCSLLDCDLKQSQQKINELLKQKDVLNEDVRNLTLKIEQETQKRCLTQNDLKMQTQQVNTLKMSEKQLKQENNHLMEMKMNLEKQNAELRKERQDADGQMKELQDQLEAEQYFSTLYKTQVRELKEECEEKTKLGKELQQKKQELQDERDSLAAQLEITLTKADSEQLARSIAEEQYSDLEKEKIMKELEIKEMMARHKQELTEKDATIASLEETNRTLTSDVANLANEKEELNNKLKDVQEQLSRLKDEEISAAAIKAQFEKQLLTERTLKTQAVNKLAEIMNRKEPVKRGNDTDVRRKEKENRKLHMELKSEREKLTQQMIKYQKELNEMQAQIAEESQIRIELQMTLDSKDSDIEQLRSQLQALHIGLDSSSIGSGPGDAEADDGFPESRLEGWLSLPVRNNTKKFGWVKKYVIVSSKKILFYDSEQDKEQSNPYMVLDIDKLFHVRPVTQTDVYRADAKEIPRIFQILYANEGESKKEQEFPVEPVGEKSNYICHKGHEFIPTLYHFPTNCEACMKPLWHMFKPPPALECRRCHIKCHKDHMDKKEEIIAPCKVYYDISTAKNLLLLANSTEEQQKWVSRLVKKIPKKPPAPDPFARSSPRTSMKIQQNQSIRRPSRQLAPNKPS
# [13] = target: Rho-associated protein kinase 2 (Homo sapiens) (UniProt O75116); conditions: at 1 µM
# [14] = target: Ribosomal protein S6 kinase alpha-1 (Homo sapiens) (UniProt Q15418); conditions: at 0.1 µM
# Chain of Ribosomal protein S6 kinase alpha-1 (Homo sapiens) (Q15418 whole entry): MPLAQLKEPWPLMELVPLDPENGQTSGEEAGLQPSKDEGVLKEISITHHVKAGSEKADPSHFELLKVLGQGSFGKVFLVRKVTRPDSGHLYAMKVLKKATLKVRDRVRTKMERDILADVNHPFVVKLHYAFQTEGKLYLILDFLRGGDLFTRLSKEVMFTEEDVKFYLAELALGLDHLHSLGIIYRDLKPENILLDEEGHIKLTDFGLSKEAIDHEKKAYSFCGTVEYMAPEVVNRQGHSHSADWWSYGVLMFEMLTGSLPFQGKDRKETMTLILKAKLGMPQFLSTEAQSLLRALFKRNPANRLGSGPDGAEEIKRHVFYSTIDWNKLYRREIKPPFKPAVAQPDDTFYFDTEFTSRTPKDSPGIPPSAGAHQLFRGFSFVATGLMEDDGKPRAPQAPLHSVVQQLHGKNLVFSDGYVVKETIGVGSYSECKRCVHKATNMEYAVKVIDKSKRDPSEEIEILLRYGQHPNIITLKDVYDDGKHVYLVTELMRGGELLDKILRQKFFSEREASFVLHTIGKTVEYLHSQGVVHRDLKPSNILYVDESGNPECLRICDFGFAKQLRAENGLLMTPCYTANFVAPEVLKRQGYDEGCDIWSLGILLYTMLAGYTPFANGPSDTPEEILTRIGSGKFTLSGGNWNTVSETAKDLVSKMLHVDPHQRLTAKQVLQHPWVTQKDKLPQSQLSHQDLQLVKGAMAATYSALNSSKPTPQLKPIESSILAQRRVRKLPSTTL
# [15] = target: Ribosomal protein S6 kinase alpha-1 (Homo sapiens) (UniProt Q15418); conditions: at 1 µM
# [16] = target: Ribosomal protein S6 kinase alpha-3 (Homo sapiens) (UniProt P51812); conditions: at 0.1 µM
# Chain of Ribosomal protein S6 kinase alpha-3 (Homo sapiens) (P51812 whole entry): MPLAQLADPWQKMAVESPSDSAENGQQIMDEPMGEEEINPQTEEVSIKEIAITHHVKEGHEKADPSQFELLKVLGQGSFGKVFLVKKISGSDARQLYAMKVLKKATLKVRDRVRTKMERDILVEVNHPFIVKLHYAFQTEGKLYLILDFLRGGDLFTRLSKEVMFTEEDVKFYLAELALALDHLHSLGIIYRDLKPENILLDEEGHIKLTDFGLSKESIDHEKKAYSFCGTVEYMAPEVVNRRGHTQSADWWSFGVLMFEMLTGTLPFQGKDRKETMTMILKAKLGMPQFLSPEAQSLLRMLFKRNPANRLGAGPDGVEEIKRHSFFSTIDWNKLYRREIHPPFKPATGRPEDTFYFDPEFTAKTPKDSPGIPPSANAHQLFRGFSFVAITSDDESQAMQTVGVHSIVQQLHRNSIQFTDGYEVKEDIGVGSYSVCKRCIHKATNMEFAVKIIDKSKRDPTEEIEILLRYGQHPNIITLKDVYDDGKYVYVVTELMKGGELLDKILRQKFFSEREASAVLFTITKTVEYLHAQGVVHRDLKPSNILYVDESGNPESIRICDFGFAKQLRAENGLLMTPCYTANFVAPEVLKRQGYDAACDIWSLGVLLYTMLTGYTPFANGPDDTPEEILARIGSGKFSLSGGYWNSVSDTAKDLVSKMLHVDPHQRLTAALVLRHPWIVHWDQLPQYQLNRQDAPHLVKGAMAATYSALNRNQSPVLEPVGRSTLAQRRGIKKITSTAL
# [17] = target: Ribosomal protein S6 kinase alpha-3 (Homo sapiens) (UniProt P51812); conditions: at 1 µM
# [18] = target: Ribosomal protein S6 kinase alpha-2 (Homo sapiens) (UniProt Q15349); conditions: at 0.1 µM
# Chain of Ribosomal protein S6 kinase alpha-2 (Homo sapiens) (Q15349 whole entry): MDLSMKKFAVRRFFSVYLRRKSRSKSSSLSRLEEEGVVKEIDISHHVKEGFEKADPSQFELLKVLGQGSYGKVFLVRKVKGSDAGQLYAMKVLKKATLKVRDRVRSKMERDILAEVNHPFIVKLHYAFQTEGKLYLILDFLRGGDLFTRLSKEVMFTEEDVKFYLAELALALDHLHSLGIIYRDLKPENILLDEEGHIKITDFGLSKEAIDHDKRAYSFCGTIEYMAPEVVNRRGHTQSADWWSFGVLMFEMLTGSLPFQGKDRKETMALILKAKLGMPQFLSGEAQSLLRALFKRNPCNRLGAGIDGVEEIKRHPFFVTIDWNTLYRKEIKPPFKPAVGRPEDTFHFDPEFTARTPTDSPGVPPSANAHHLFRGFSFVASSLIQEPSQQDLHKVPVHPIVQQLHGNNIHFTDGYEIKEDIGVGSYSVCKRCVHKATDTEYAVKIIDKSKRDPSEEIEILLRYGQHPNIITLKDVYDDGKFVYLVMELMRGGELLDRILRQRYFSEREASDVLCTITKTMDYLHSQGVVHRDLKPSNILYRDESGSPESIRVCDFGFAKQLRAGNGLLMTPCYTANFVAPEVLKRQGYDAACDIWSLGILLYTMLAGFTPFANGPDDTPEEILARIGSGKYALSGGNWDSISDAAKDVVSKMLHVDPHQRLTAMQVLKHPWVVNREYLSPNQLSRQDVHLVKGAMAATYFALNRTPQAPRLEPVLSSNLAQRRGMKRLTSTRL
# [19] = target: Ribosomal protein S6 kinase alpha-2 (Homo sapiens) (UniProt Q15349); conditions: at 1 µM
# [20] = target: Ribosomal protein S6 kinase alpha-6 (Homo sapiens) (UniProt Q9UK32); conditions: at 0.1 µM;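 further: reported value is the mean inhibition of RSK4, from the GSK PKIS kinase inhibitor screen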
# Chain of Ribosomal protein S6 kinase alpha-6 (Homo sapiens) (Q9UK32 whole entry): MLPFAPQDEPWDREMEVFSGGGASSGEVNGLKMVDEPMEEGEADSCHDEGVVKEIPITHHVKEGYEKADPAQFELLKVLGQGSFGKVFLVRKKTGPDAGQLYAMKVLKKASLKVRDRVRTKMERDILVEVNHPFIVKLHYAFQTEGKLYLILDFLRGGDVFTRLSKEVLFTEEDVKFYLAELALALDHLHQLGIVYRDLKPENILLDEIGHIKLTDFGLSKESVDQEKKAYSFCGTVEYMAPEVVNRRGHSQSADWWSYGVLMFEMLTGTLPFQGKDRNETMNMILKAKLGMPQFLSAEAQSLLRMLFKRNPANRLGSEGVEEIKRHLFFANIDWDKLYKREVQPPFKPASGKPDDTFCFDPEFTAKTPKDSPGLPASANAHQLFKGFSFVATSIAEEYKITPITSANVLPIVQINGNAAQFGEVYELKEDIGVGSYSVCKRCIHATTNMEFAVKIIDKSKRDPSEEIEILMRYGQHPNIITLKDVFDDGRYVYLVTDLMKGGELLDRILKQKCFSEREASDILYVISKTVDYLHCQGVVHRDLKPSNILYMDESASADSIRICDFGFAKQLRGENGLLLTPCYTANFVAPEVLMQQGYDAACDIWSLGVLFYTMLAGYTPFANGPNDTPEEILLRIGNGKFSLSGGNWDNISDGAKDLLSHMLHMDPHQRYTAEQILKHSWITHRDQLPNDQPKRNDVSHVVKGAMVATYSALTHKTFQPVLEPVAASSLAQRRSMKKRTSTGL
SMILES,inhibition [1] [%],inhibition [2] [%],inhibition [3] [%],inhibition [4] [%],inhibition [5] [%],inhibition [6] [%],inhibition [7] [%],inhibition [8] [%],inhibition [9] [%],inhibition [10] [%],inhibition [11] [%],inhibition [12] [%],inhibition [13] [%],inhibition [14] [%],inhibition [15] [%],inhibition [16] [%],inhibition [17] [%],inhibition [18] [%],inhibition [19] [%],inhibition [20] [%]
c1ccc(-c2nc3n(c2-c2ccc4c(c2)OCO4)CCC3)nc1,4.47,2.58,5.25,2.47,2.75,1.67,2.85,0.87,3.61,3.64,5.65,5.54,5.37,4.98,5.39,4.41,5.78,1.95,1.35,1.28
c1cc(-c2cnn3nc(N4CCOCC4)ccc23)nc(NC2CC2)n1,52.4,5.91,49.9,2.98,6.68,2.25,11.9,1.09,-0.73,1.67,5.25,2.62,10.7,2.23,8.38,0.87,6.33,1.86,5.06,0.29
COc1cc2ncn(-c3cc(OCc4ccccc4C(F)(F)F)c(C(=O)N(C)C)s3)c2cc1OC,1.88,0.07,-0.01,-0.43,0.77,-0.41,0.43,-0.01,-0.4,-0.15,0.34,-0.35,1.56,-0.72,0.84,-0.53,0.59,-0.15,1.29,-0.29
O=C(O[C@H]1CN[C@H](C#Cc2cc3ncnc(Nc4ccc(Cc5ccccc5)cc4)c3s2)C1)N1CCOCC1,1.56,1.99,1.5,3.46,3.85,4.54,3.68,3.27,3.94,2.02,1.88,1.88,2.51,1.51,1.3,1.48,1.79,2.02,3,1.78
O=C(Nc1n[nH]c2cc(-c3ccc(F)cc3)ccc12)C1CC1,4.37,3.68,5.25,4.3,6.58,3.33,5.58,2.23,3.66,6.12,9.51,7.81,9.75,6.62,9.5,4.78,9.26,3.68,6.96,1.52
CCn1c(-c2nonc2N)nc2ccccc21,4.37,2.15,3.93,6.5,30.9,26.9,70.6,3.21,5.67,6.65,36.6,9.34,42.6,18,58.3,7.22,36.2,19.1,68.5,1.71
